Results filed as inconclusive are left out. The source made the active and inactive calls. Calls come from the whole dose curve; as a rule, active = well fitted inhibition curve with a large enough effect; inconclusive = small, poorly fitted or top-dose-only effect; inactive = flat fitted curve, though single readings scatter.
What was measured:
Assay in all cases: qHTS profiling for inhibitors of Plasmodium falciparum proliferation (AID 504749); note: nearly all actives have a fitted effect of over 60% in size
Details in all cases: P. falciparum in erythrocytes, SYBR Green DNA, 72 h; series mostly up to 28.7 µM
[1] = tested on: CP315
Procedure, shortened: (§1)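 Readout was DNA-dye fluorescence from lysed cultures, ex 485/em 535 nm. Parasitized red cells had grown 72 h with compound; data scaled between 0.29 uM artemisinin and DMSO wells and corrected using vehicle-only plates.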

[2] = tested on: CP325
Procedure, shortened: as §1

[3] = tested on: CP329
Procedure, shortened: as §1

[4] = tested on: CP335
Procedure, shortened: as §1

[5] = tested on: DFO2036
Procedure, shortened: as §1

[6] = tested on: DIV14
Procedure, shortened: as §1

[7] = tested on: DIV17
Procedure, shortened: as §1

[8] = tested on: DIV30
Procedure, shortened: as §1

[9] = tested on: Dd2
Procedure, shortened: as §1

[10] = tested on: ECU
Procedure, shortened: as §1

[11] = tested on: FAB9
Procedure, shortened: as §1

[12] = tested on: GB4
Procedure, shortened: as §1

[13] = tested on: HB3
Procedure, shortened: as §1

[14] = tested on: JCK
Procedure, shortened: as §1

[15] = tested on: N140
Procedure, shortened: as §1

[16] = tested on: P93_24
Procedure, shortened: as §1

[17] = tested on: PAD
Procedure, shortened: as §1

[18] = tested on: PC15
Procedure, shortened: as §1

[19] = tested on: P94_40
Procedure, shortened: as §1

[20] = tested on: ICS
Procedure, shortened: as §1

Measured: Potency

CN(C/C=C/C#CC(C)(C)C)Cc1cccc2ccccc12
inactive: [1] | [2] | [3] | [4] | [5] | [6] | [7] | [8] | [9] | [10] | [11] | [12] | [13] | [14] | [15] | [16] | [17] | [18]

O=C(O)Cn1c(C(=O)Nc2nc(-c3ccccc3Cl)cs2)cc2ccccc21
inactive: [1] | [2] | [3] | [4] | [5] | [6] | [7] | [8] | [9] | [10] | [11] | [12] | [13] | [14] | [15] | [16] | [19] | [17] | [18]

O=C(O)CCCCC1CCSS1 (stereo not drawn)
inactive: [1] | [2] | [3] | [4] | [5] | [7] | [8] | [9] | [10] | [11] | [12] | [13] | [20] | [14] | [15] | [16] | [19] | [17] | [18]

NC(=O)NS(=O)(=O)c1ccc(N)cc1
inactive: [1] | [2] | [3] | [4] | [5] | [6] | [7] | [8] | [9] | [10] | [11] | [12] | [13] | [14] | [15] | [16] | [19] | [17] | [18]

Cc1ccc(S(=O)(=O)NC(=O)NC2CCCCC2)cc1
inactive: [1] | [2] | [3] | [4] | [5] | [6] | [7] | [8] | [10] | [11] | [12] | [13] | [20] | [14] | [15] | [16] | [19] | [17] | [18]

Nc1ccc(C(=O)Oc2ccccc2)c(O)c1
inactive: [1] | [2] | [3] | [4] | [5] | [7] | [8] | [9] | [10] | [11] | [12] | [13] | [20] | [14] | [15] | [16] | [19] | [17] | [18]

COc1ccc(C(=O)NCc2ccc(OCCN(C)C)cc2)cc1OC
inactive: [1] | [2] | [3] | [4] | [5] | [6] | [8] | [9] | [10] | [11] | [12] | [13] | [20] | [14] | [15] | [16] | [19] | [17] | [18]

COc1ccccc1Oc1c(NS(=O)(=O)c2ccc(C(C)(C)C)cc2)nc(-c2ncccn2)nc1OCCO
inactive: [1] | [2] | [3] | [4] | [5] | [6] | [7] | [8] | [9] | [10] | [11] | [12] | [13] | [14] | [15] | [16] | [19] | [17] | [18]

Nc1ncnc2c1ncn2[C@@H]1O[C@H](COP(=O)(O)O)[C@@H](O)[C@H]1O
inactive: [1] | [2] | [3] | [4] | [5] | [6] | [7] | [8] | [9] | [10] | [11] | [12] | [13] | [14] | [15] | [16] | [19] | [17] | [18]

O=C1CC[C@@H](C(=O)O)N1
inactive: [1] | [2] | [3] | [4] | [5] | [6] | [8] | [9] | [10] | [11] | [13] | [14] | [15] | [19] | [17] | [18]

CC(=O)NS(=O)(=O)c1ccc(N)cc1
inactive: [1] | [2] | [3] | [4] | [5] | [6] | [7] | [8] | [9] | [10] | [11] | [12] | [13] | [20] | [14] | [15] | [19] | [17] | [18]

O=C(O)COC(=O)Cc1ccccc1Nc1c(Cl)cccc1Cl
inactive: [1] | [2] | [3] | [4] | [5] | [6] | [7] | [8] | [9] | [10] | [11] | [12] | [13] | [20] | [14] | [15] | [19] | [17] | [18]

COc1cc(O)cc(O)c1
inactive: [1] | [2] | [3] | [4] | [5] | [6] | [8] | [9] | [10] | [11] | [12] | [13] | [20] | [14] | [15] | [16] | [19] | [17] | [18]
